PubChem BioAssay (NCATS)
Where “and” joins values, the source holds several entries; their conditions need not be identical. Equal entries are not always repeated. Records with an inconclusive call do not appear. Entries that show only a call come without a potency. Some compounds were tested as several samples or in several runs, with calls that do not always agree. Calls of active or inactive are those of the source. Calls follow the shape of the dose curve; as a rule, active = well fitted curve in the direction sought with a large enough effect; inconclusive = small, poorly fitted or top-dose-only effect, or another doubt; inactive = no such curve, though single readings can be large; an effect the other way counts as inactive or inconclusive.

How the values were obtained:
[1] = P-glycoprotein substrates identified in KB-8-5-11 adenocarcinoma cell line, qHTS therapeutic library screen (AID 1346987); also: nearly all actives have a fitted effect of over 65% in size; also: potency is read from the fitted curve at half-maximal effect
Method in brief: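 KB-8-5-11, a colchicine-selected P-gp-overexpressing KB-3-1 subline, was grown without colchicine for the assay. Cells were seeded at 500 cells/well, dosed in concentration-response and incubated 72 h at 37 degree C, 5% CO2. Viability was read by CellTiter-Glo luminescence.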

[2] = NS1 protein of Zika virus - qHTS assay to identify small molecule inhibitors in human HEK 293 cells (AID 1347053); also: nearly all actives have a fitted effect of over 55% in size; also: potency is read from the fitted curve at half-maximal effect
Method in brief: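 HEK 293; 20 h pre-culture, 37 C/5% CO2; cpd 1 h pre-infection; ZIKV MR766, MOI = 0.5, 24 h, 37 C; TR-FRET NS1 readout (two anti-NS1 Abs); norm. to no-virus vs infected.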

[3] = qHTS of pediatric cancer cell lines to identify multiple opportunities for drug repurposing: Primary screen for TC32 cells (AID 1347089); also: nearly all actives have a fitted effect of over 60% in size; also: potency is read from the fitted curve at half-maximal effect
Method in brief: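 Luminescent ATP read-out (CellTiter-Glo) of metabolically active TC32 cells after 48 h exposure. Concentration-response curves came from 11-point (MIPE, 0.78 nM–46 µM) or 8-point (NPC, 0.59 nM–46 µM) primary titrations; follow-up used 11 points.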

[4] = qHTS of pediatric cancer cell lines to identify multiple opportunities for drug repurposing: Primary screen for DAOY cells (AID 1347090); also: nearly all actives have a fitted effect of over 55% in size; also: potency is read from the fitted curve at half-maximal effect
Method in brief: (§1)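 Cell viability, CellTiter-Glo luminescence; 500-1,000 cells/well, 8- or 11-point titration, 48 h compound exposure at 37 degrees C, 5% CO2. Controls: DMSO neutral, bortezomib 2.3 µM final as positive.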

[5] = qHTS of pediatric cancer cell lines to identify multiple opportunities for drug repurposing: Primary screen for SJ-GBM2 cells (AID 1347091); also: potency is read from the fitted curve at half-maximal effect
Method in brief: as §1

[6] = qHTS of pediatric cancer cell lines to identify multiple opportunities for drug repurposing: Primary screen for SK-N-MC cells (AID 1347093); also: potency is read from the fitted curve at half-maximal effect
Method in brief: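 Metabolically active cells were quantified by ATP-dependent luminescence (CellTiter-Glo, 15 min at room temperature) following 48 h treatment. Cells had been plated at 500-1,000 per well and settled for 5 h beforehand.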

[7] = qHTS of pediatric cancer cell lines to identify multiple opportunities for drug repurposing: Primary screen for BT-37 cells (AID 1347094); also: potency is read from the fitted curve at half-maximal effect
Method in brief: (§2)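 Quantitative HTS format: each compound titrated (MIPE 11 points from 0.78 nM, NPC 8 points from 0.59 nM) onto cells plated 5 hours earlier. After 48 h at 37 degrees C, CellTiter-Glo luminescence was recorded.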

[8] = qHTS of pediatric cancer cell lines to identify multiple opportunities for drug repurposing: Primary screen for NB-EBc1 cells (AID 1347095); also: potency is read from the fitted curve at half-maximal effect
Method in brief: as §2

[9] = qHTS of pediatric cancer cell lines to identify multiple opportunities for drug repurposing: Primary screen for U-2 OS cells (AID 1347096); also: nearly all actives have a fitted effect of over 50% in size
Method in brief: (§3)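 Cells (500-1,000/well) rested 5 h, then received compounds for 48 h; metabolically active cells were measured by CellTiter-Glo luminescence. Final concentrations spanned up to 46 µM (MIPE, 11-point) or 0.59 nM-46 µM (NPC, 8-point) in primary screens, 11-point in follow-ups.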

[10] = qHTS of pediatric cancer cell lines to identify multiple opportunities for drug repurposing: Primary screen for Saos-2 cells (AID 1347097); also: nearly all actives have a fitted effect of over 40% in size; also: potency is read from the fitted curve at half-maximal effect
Method in brief: as §2

[11] = qHTS of pediatric cancer cell lines to identify multiple opportunities for drug repurposing: Primary screen for SK-N-SH cells (AID 1347098); also: nearly all actives have a fitted effect of over 65% in size; also: potency is read from the fitted curve at half-maximal effect
Method in brief: as §3

[12] = qHTS of pediatric cancer cell lines to identify multiple opportunities for drug repurposing: Primary screen for NB1643 cells (AID 1347099); also: nearly all actives have a fitted effect of over 50% in size; also: potency is read from the fitted curve at half-maximal effect
Method in brief: as §2

[13] = qHTS of pediatric cancer cell lines to identify multiple opportunities for drug repurposing: Primary screen for A673 cells (AID 1347092); also: nearly all actives have a fitted effect of over 45% in size; also: potency is read from the fitted curve at half-maximal effect
Method in brief: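 Cell viability of A673 measured by CellTiter-Glo ATP luminescence after 48 hours compound exposure. Dilution series spanned 0.78 nM to 46 µM (MIPE, 11-point) or 0.59 nM to 46 µM (NPC, 8-point); bortezomib 2.3 uM positive control.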

SMILES | Potency [1] | Potency [2] | Potency [3] | Potency [4] | Potency [5] | Potency [6] | Potency [7] | Potency [8] | Potency [9] | Potency [10] | Potency [11] | Potency [12] | Potency [13]
CO[C@@]12[C@H](COC(N)=O)C3=C(C(=O)C(C)=C(N)C3=O)N1C[C@@H]1N[C@@H]12 | inactive and 16.6 µM (active) | inactive | inactive | 9.35 µM (active) | 14800 nM (active) | 266 nM (active) and 743 nM (active) | 347 nM (active) and 1.72 µM (active) | 335 nM (active) and 9.35 µM (active) | inactive | inactive | 1.72 µM (active) and 8.57 µM (active) | 1.33 µM (active) | 
C[C@@H](CN1CC(=O)NC(=O)C1)N1CC(=O)NC(=O)C1 | inactive and 18.7 µM (active) | inactive | inactive | inactive | inactive | 23.7 µM (active) and 7.43 µM (active) | 6.85 µM (active) | 3.72 µM (active) | inactive | inactive | inactive |  | 
CCn1cc(C(=O)O)c(=O)c2cc(F)c(N3CCNCC3)cc21 | inactive | inactive | inactive | inactive | inactive | inactive | inactive | inactive | inactive | inactive | inactive | inactive | 
CC(C)C1CCC(C(=O)N[C@H](Cc2ccccc2)C(=O)O)CC1 (stereo partly drawn) | inactive | inactive | inactive |  | inactive | inactive | inactive | inactive | inactive | inactive | inactive | inactive | inactive
NS(=O)(=O)c1cc2c(cc1Cl)NC(C(Cl)Cl)NS2(=O)=O (stereo not drawn) | inactive | inactive | inactive | inactive | inactive | inactive | inactive | inactive | inactive | inactive | inactive | inactive | 
C1CCC(C(CC2CCCCN2)C2CCCCC2)CC1 (stereo not drawn) | 5.17 µM (active) and 16.6 µM (active) | 10 µM (active) and 11.8 µM (active) | inactive | inactive |  | 11.9 µM (active) | 34.7 µM (active) and 30.6 µM (active) | 26.4 µM (active) | inactive | 13.3 µM (active) and 33.2 µM (active) | 15.4 µM (active) | 21.1 µM (active) | 
Cc1ccnc2c1NC(=O)c1cccnc1N2C1CC1 | inactive | inactive | inactive | inactive | inactive |  | inactive | inactive | inactive | inactive |  | inactive | inactive
CNNCc1ccc(C(=O)NC(C)C)cc1 | inactive | inactive | inactive |  | inactive | inactive | inactive | inactive | inactive | inactive | inactive | inactive | inactive
O=C(O)c1cccnc1 | inactive | inactive | inactive | inactive | inactive |  | inactive | inactive | inactive | inactive | inactive | inactive | 
O=c1oc2c(O)c(O)cc3c(=O)oc4c(O)c(O)cc1c4c23 | inactive | inactive | inactive | inactive | inactive | inactive | inactive | inactive | inactive | inactive | inactive | inactive | 
CCC(=O)O[C@]1(C(=O)CCl)[C@@H](C)C[C@H]2[C@@H]3CCC4=CC(=O)C=C[C@]4(C)[C@@]3(F)[C@@H](O)C[C@@]21C | inactive | inactive | inactive | inactive | inactive | 26.6 µM (active) and 20.9 µM (active) | inactive | inactive | inactive | inactive | inactive | inactive | 
CN(C)c1ccc(C(=C2C=CC(=[N+](C)C)C=C2)c2ccc(N(C)C)cc2)cc1 | 8.2 µM (active) and 1.48 µM (active) | inactive and 3.72 µM (active) | 2.64 µM (active) and 1.17 µM (active) | 2.66 µM (active) and 1.48 µM (active) | 1.33 µM (active) and 372 nM (active) | 1.06 µM (active) | 1.23 µM (active) and 685 nM (active) | 2.99 µM (active) and 935 nM (active) |  | 2.11 µM (active) and 418 nM (active) | 1.09 µM (active) and 2.41 µM (active) | 3.35 µM (active) and 7.43 µM (active) | 
CN1CCN(c2c(F)cc3c(=O)c(C(=O)O)cn(CCF)c3c2F)CC1 | inactive | inactive | inactive | inactive | inactive | inactive | inactive | inactive | inactive | inactive | inactive | inactive | 
O=C(O)CCn1c2c(c3ccccc31)C[C@H](NS(=O)(=O)c1ccc(F)cc1)CC2 | inactive | inactive | inactive |  | inactive | inactive | inactive | inactive | inactive | inactive | inactive | inactive | inactive
CN(C)CCc1c[nH]c2ccc(CS(=O)(=O)N3CCCC3)cc12 | inactive | inactive | inactive | inactive | inactive | inactive | inactive | inactive | inactive | inactive | inactive | inactive | 
NC(=O)N1c2ccccc2CC(=O)c2ccccc21 | inactive | inactive | inactive | inactive | inactive | inactive | inactive | inactive | inactive | inactive | inactive | inactive | 
CC(C)Cn1cnc2c(N)nc3ccccc3c21 | inactive | inactive | inactive | inactive |  | 16.6 µM (active) |  |  | inactive |  |  |  | 

SMILES | Potency [1] | Potency [2] | Potency [3] | Potency [4] | Potency [5] | Potency [6] | Potency [7] | Potency [8] | Potency [9] | Potency [10] | Potency [11] | Potency [12] | Potency [13]
CCn1cc(C(=O)O)c(=O)c2cc(F)c(N3CCN(C)CC3)cc21 | inactive | inactive | inactive |  | inactive | inactive | inactive | inactive | inactive | inactive | inactive | inactive | inactive
CCOc1cc(N)c(Cl)cc1C(=O)NCC1CN(Cc2ccc(F)cc2)CCO1 (stereo not drawn) | inactive | inactive | inactive | inactive | inactive |  | inactive | inactive | inactive | inactive | inactive | inactive | 
CCCOc1ccc(C(=O)OCCN(CC)CC)cc1N | inactive | inactive | inactive |  | inactive | inactive | inactive | inactive | inactive | inactive | inactive | inactive | inactive
CC[C@H](NC(C)C)[C@H](O)c1ccc(O)c2[nH]c(=O)ccc12 | inactive | inactive | inactive | inactive | inactive | inactive | inactive | inactive | inactive | inactive | inactive | inactive | 
Cc1cccc(N(C)C(=S)Oc2ccc3ccccc3c2)c1 | inactive | inactive | inactive | inactive |  |  | inactive | inactive | inactive |  | 15.2 µM (active) |  | inactive
NC(N)=NC(N)=NCCc1ccccc1 | inactive | inactive | inactive | 18.7 µM (active) | inactive | inactive |  | inactive | inactive | inactive | inactive | inactive | 
CC1=NN(c2ccccc2)C(=O)C1 | inactive | inactive | inactive | inactive | inactive | inactive | inactive | inactive | inactive | inactive | inactive | inactive | 
CNC1CCCN(c2c(F)cc3c(=O)c(C(=O)O)cn(C4CC4)c3c2OC)C1 (stereo not drawn) | inactive | inactive | inactive | inactive | inactive | inactive | inactive | inactive | inactive | inactive |  |  | 
CCOCC(O)COc1ccc(NC(=O)CC[S+](C)C)cc1 (stereo not drawn) | inactive | inactive | inactive | inactive | inactive | inactive | inactive | inactive | inactive | inactive | inactive | inactive | 
COc1cc([C@@H]2c3cc4c(cc3[C@H](O)[C@H]3COC(=O)[C@H]23)OCO4)cc(OC)c1OC | 130 nM (active) and 11.8 nM (active) | inactive | 167 nM (active) and 5.2 nM (active) | 0.0335 µM (active) | 23.7 nM (active) and 1 nM (active) | 53.1 nM (active) and 1 nM (active) | 69.2 nM (active) and 1 nM (active) | 8.4 nM (active) and 1 nM (active) | inactive | 33.5 nM (active) and 2.64 µM (active) | inactive | 0.0596 µM (active) | 
Cc1cc(NS(=O)(=O)c2ccc(N)cc2)no1 | inactive | inactive | inactive | inactive | inactive |  | inactive | inactive | inactive | inactive |  |  | 
COC(=O)Nc1nc2ccc(C(=O)c3ccccc3)cc2[nH]1 | 699 nM (active) and 2.96 µM (active) | inactive | 210 nM (active) and 3.3 µM (active) | 106 nM (active) and 1.18 µM (active) | 376 nM (active) | 53.1 nM (active) and 332 nM (active) | 347 nM (active) and 2.43 µM (active) | 0.188 µM (active) |  | 66.8 nM (active) and 662 nM (active) | 8.57 µM (active) |  | 106 nM (active) and 935 nM (active)
Cc1noc(NS(=O)(=O)c2ccc(N)cc2)c1C | inactive | inactive | inactive |  | inactive | inactive | inactive | inactive | inactive | inactive | inactive | inactive | inactive
Cc1nnc(C(=O)NC(C)(C)c2nc(C(=O)NCc3ccc(F)cc3)c(O)c(=O)n2C)o1 | inactive | inactive | inactive | inactive | inactive | inactive | inactive | inactive | inactive | inactive | inactive | inactive | 
CO[C@@H]1[C@@H](OC(N)=O)[C@@H](O)[C@H](Oc2ccc3c(O)c(NC(=O)c4ccc(O)c(CC=C(C)C)c4)c(=O)oc3c2C)OC1(C)C | inactive | inactive | inactive | inactive | inactive | inactive | inactive |  | inactive | inactive | inactive | inactive | inactive
Nc1nc(F)nc2c1ncn2[C@@H]1O[C@H](CO)[C@@H](O)[C@@H]1O | inactive and 662 nM (active) | inactive and 2.09 µM (active) | 18.7 µM (active) and 2.62 µM (active) | 1.48 µM (active) | 935 nM (active) | 33.5 nM (active) and 332 nM (active) | 0.863 µM (active) | 841 nM (active) and 1.05 µM (active) |  | 150 nM (active) and 935 nM (active) |  | 0.372 µM (active) | 743 nM (active)
